Drawing on the supplement of paper PMC6555819, this text covers PBM binding z-score for 40 sequences.

This test deals with LXRb homodimer (NR concentration 270 nM). In words: PBM binding z-score (relative to random genomic background probes); higher = stronger binding; sequences stand for … in GC…GCGATTGACAGCGTAGAATGAAGG
A digest of the protocol: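 Random background probes are the reference for binding z-scores. These scores derive from regression-normalized fluorescence on custom Agilent 4×180K protein-binding microarrays incubated 1 h with ligand-free nuclear receptor dimers. Binding was detected with antibodies against each partner (one per run).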
AAATGTAGGTTATCGGGTCATTCAGTTTGCGCAT had a PBM binding z-score of 0.806. To TCTTGTAGATCAACAGGAGGTAAAGAAAGATCGA belongs -0.41; to CCTTACGGGTCACGAGGTTATGGCACGACGAGCG, 0.148. To CCTCGGAGGACAGAAGATCAGAGCTGTCCGCTTT belongs -1.2. To TTACCAAGGCGAGCTGAGGTCGTTGATCCAACTC belongs -0.87; to TCTAGTAGATCAGCAGGTTAAGAAAGCTGGCCAA, -0.762; to GCGACTGGGGCATCAGCAGGTTACGATAACTTAA, -0.638.

The sequence CGAACTAGGTCATCCAGGACAGTAAATACATTGA came in with a PBM binding z-score of 0.21. To ACTATTAGTTGAGACGAAGGCAACCGATAGGTTG belongs 0.221; to TCGAGTTGGTTAGTCGGGGCATTCAGCCAACATA, -0.685. The result for TAGCCTAGGTCATTCAGGGGCCTGTATAGAAAGC reads 0.91; that for TAGCCAAGGTCATGGGCCAGTATACCACGCGAAC, 0.229; that for TCTAGTTGGGCACGGAGGTCACACACGACGGGTA, 0.446. To ATCTCTAGGTAAAGTACAGTGAAAGATCGATAGA belongs 0.745; to GTACCAAGATGAATAGGTCGTTGATGAGTAGGCG, -0.482; to CGAACTAGGTCCGAACAGGACAGTGAAGGATGAT, -0.811. CTCGAAAGGTCGTTCTCAGGTGAGTATACCAAAC registered a PBM binding z-score of 1.37.

CAAACTAAGTCAAGGTCAAAGTCGGTTTGTGCCA registered a PBM binding z-score of 1.52. The result for GTTGCTAGGTCAGGTTGGTCAGCTAACGGGTACG reads 0.434. The result for CCAACGAGGGCATGAGTTGATAGCAAATGCCGAT reads -0.701; that for TCTTGTAGATCGGCAGGTTAAGAAAGCTGGCCAA, -0.432; that for TCGAGTAGGTTAGGGGCATTCAAAATGGCGTCGA, -0.0733. To TAGCCTAGGTCATTCAGGGGCCAGTCTAGAAAGC belongs 0.819; to TCTCCTAGGTCAGTTGGTCAGCTAACGAGCTGCC, 1.43. In turn, ATCGAAAGGTCGTGAGGTGAGTGTACAGAAAGGC registered a PBM binding z-score of 0.507. To CGTCAAAGTTCAAGGTAACGGAACAGAAAGCAGC belongs 0.735; to ACTATTAGTTGAGACGAGGGCAAACGATAGGTTG, 0.32; to TCGAGTAGGTTAGGGGCTTTCAGAATGGCGTCGA, -0.232. To CGAGCTAGGTCAAGGACAGTGAATCTCCGCACGC belongs -0.582; to ATCTCTAGGTAAGAAGTTCAGTGAAAGAGAGGAC, 0.539; to TTACCAAGGGGAGCTGAGGTCGTTGATCCAACTC, -0.398.

For ACAGACAGTTGAGTGAAGGTAACTCAGCTGGACG, the PBM binding z-score is -0.26. To TCTCGGAGGACACGTAAGGTCAGAGCTCGACATC belongs -0.238; to ATCTCTAGGTAACAAGTTAAGTGAAAGAGAGGAC, 0.69. To CTCGAAAAGTCGTGCTCAGGTGAGTATACCAAAC belongs -0.108; to TGAATGAGGTTATAAGCTCAGGGAACGTTGCAAA, -0.391.

As to AGAATGAGGTTATAAAGATCAGGGAATTGCGGTC, the PBM binding z-score worked out at 0.00236. To CAAACTAGGTCACCGGAAGGTCAACGTCCGCATG belongs 1.1; to ATAGGTAGGTTAGCTGGGGTCATTCAGACTAGGC, 1.29; to TCTATTAGTTGACTAGGGCAACCGAAACAGCGGA, 0.447.
